An excerpt weighted towards active compounds, which were near 2.9% of everything screened.
H9c2 protect: modulators protecting cardiomyocytes from myocardial damage; AID 588492; 360,000 compounds, 0.63% hits; protection from H2O2 cell death, % at 20 µM; H9c2 cardiomyocytes, H2O2 injury protection, ATPLite, 2 h;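 active means compounds giving at least 50% protection of heart cells from peroxide-induced death in the single-dose screen, raw or plate-pattern-corrected value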;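 further: 0% = DMSO wells with peroxide and 100% = DMSO wells without peroxide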
PfGluPho inh: PfG6PD (Plasmodium falciparum) enzyme inhibition. PfGluPho enzyme, NADPH resazurin-diaphorase fluorescence. inhibition, % at 20 µM. 350,000 compounds, 0.78% hits. AID 504690;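 active means inhibition reaching at least a set limit at 20 µM in the primary screen, cut at about 59% in these data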;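 further: 0% = DMSO wells with substrate and 100% = DMSO wells lacking glucose-6-phosphate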
A3G deaminase: blocks human APOBEC3G single-stranded DNA deamination. inhibition, % at 20 µM. recombinant A3G, ssDNA deamination FAM/TAMRA fluorescence. 330,000 compounds, 0.28% hits. Q9HC16;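 active means inhibition of at least 40% at 20 µM, with no more than 30% in the related APOBEC3A deaminase screen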;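 further: plate controls were DMSO wells with A3G for no effect and wells lacking A3G enzyme for full effect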
Target sequence (Q9HC16 whole entry, looked up): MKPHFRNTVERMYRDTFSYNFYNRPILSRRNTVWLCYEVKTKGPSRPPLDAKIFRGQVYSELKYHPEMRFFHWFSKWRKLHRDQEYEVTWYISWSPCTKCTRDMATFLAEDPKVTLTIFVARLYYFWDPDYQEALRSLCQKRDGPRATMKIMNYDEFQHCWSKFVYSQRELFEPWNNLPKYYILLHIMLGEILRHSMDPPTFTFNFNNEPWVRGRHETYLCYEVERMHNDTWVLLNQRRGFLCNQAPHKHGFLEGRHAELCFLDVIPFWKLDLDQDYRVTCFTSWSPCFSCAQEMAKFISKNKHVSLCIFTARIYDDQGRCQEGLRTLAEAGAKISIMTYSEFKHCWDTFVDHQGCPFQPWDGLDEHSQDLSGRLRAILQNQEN
APOBEC3A inh: inhibitors of human APOBEC3A DNA deaminase | recombinant A3A, FAM/TAMRA ssDNA deamination fluorescence | P31941 | 330,000 compounds, 0.41% hits | inhibition, % at 20 µM;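 active means at least 40% inhibition at 20 µM here, with at most 30% in a related deaminase screen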;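 further: plate controls were A3A with DMSO for no effect and wells lacking A3A enzyme for full effect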
H9c2 TAG inh: triacylglycerol accumulation inhibition; H9c2 cells, Nile Red lipid (TAG) fluorescence; cells loaded with 200 µM oleic acid; inhibition, % at 12.5 µM; 230,000 compounds, 0.66% hits;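 active means pattern-corrected inhibition of lipid staining of at least 50% with the nuclear-stain viability signal not falling by more than 50%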;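 further: 0% = DMSO wells and 100% = triacsin C control wells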
NadD block: inhibitors of Staphylococcus aureus NadD | AID 602399 | 360,000 compounds, 0.78% hits | purified NadD enzyme, colorimetric absorbance read-out | inhibition, % at 20 µM; in the data active means inhibition above about 26%
APOBEC3G confirm: APOBEC3G (human) deaminase inhibition, confirmed; shares compounds with A3G deaminase; recombinant A3G ssDNA deaminase, UDG/FAM-TAMRA fluorescence; inhibition, % at 20 µM; 890 compounds, 72% hits; AID 493152;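 active means inhibition reaching a set limit in any replicate at 20 µM, the limit being 80% of the first screen's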
UDG A3G counter: counter-screen for APOBEC3G inhibitors: E. coli UDG; shares compounds with A3G deaminase; UDG counterscreen, FAM/TAMRA oligo fluorescence; inhibition, % at 20 µM; 710 tested, under 10 active; AID 504715;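 active means compounds giving 40% or more inhibition at 20 µM in any one of the three replicates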;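 further: plate controls were DMSO wells with UDG and oligo for no effect and DMSO wells lacking both for full effect; inhibitors lower the FAM signal released by uracil excision and alkaline cleavage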
Target sequence (P12295 whole entry, looked up): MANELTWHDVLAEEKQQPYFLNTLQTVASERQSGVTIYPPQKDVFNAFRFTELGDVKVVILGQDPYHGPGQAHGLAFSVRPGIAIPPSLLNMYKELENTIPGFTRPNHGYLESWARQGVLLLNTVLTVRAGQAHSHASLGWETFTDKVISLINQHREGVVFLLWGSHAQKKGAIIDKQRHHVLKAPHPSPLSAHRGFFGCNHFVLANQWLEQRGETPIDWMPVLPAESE
Starred values were filed as active, the others as inactive; / = no result shown; ! = not confirmed by another sample.

SMILES	H9c2 protect	PfGluPho inh	A3G deaminase	APOBEC3A inh	H9c2 TAG inh	NadD block	APOBEC3G confirm	UDG A3G counter
Cc1cc(C)c(NC(=O)C2CCCO2)c(C)c1 (stereo unspecified)	-1	-2	-1	-2	4	-6	/	/
Cc1ccc(-c2csc(Nc3ccc(S(N)(=O)=O)cc3)n2)o1	-4	27	52*	-9	7	9	-45	-5
Cn1c(=O)c2cc(NC(=O)CCc3ccccc3)ccc2n1-c1ccccc1F	2	/	/	/	8	1	/	/
CC(/C=N/n1c(-c2cc(C)[nH]n2)n[nH]c1=S)=C\c1ccccc1	0	30	44*	2	/	7	26	/
O=C(NN1C(=O)C2CC=C(Cl)CC2C1=O)c1ccncc1 (stereo unspecified)	-4	-12	40*	29	4	7	41*	-4
CCc1n[nH]c(=S)n1/N=C/c1c(O)ccc2ccccc12	2	25	52*	-5	/	0	75*	3
O=C(CC1Sc2ncnn2C1=O)Nc1ccc(Br)cc1 (stereo unspecified)	-19	3	41*	-1	4	7	70*	-3
O=C(Nc1cccc(C(F)(F)F)c1)C1=CC=CN2CCS(=O)(=O)N=C12	-1	-23	-2	0	15	-4	/	/
Cc1ccc(Cn2c(=S)[nH]c3ccc(N4CCOCC4)cc3c2=O)o1	10	50	59*	10	-11	18	76*	/
CCCCn1c(-c2ccc([N+](=O)[O-])cc2)n[nH]c1=S	7	30	48*	-17	21	-2	76*	2
C#CCn1cc(Cl)cc(C(=O)Nc2ccccc2)c1=O	-1	2	-5	0	/	-5	/	/
Cc1cccc(C)c1NC(=O)CN1CCc2ccccc2C1	-7	6	/	/	-6	-3	/	/
Cc1[nH]c(=O)[nH]c(=S)c1C(=O)Nc1ccc(Cl)c(Cl)c1	-3	38	60*	-1	-5	2	74*	-6
CCOC(=O)N1CCN(C(=O)c2ccc3c(c2)sc2nc(-c4ccc(OC)cc4)cn23)CC1	18	13	3	1	/	1	/	/
Cc1ccc(S(=O)(=O)NN2C(=O)c3ccccc3NC2c2ccccn2)cc1 (stereo unspecified)	-4	-2	-5	-1	1	-4	/	/
CCN(CC)S(=O)(=O)c1ccc2c(c1)nc(SCC(=O)N1CCOCC1)n2-c1ccccc1OC	1	2	44*	7	4	14	0	/
Cc1cc(C)nc(NC(=O)c2cc([N+](=O)[O-])cc([N+](=O)[O-])c2)n1	-1	-13	0	7	/	1	/	/
CCC(c1nnc(SCC(=O)Nc2cccnc2Cl)n1-c1ccccc1)N(C)C (stereo unspecified)	-1	8	-4	-4	9	1	/	/
CC(Sc1ccc2nnc(-c3ccc(F)cc3)n2n1)C(=O)O (stereo unspecified)	4	57	42*	0	-15	2	52*	-3
CCOC(=O)Nc1ccc2c(c1)N(C(=O)CCN(CC)CC)c1ccccc1S2=O (stereo unspecified)	-11	-8	-1	-2	/	-1	/	/
COc1cc(C2CC(=O)N3CN(c4ccccc4C)CSC3=C2C#N)cc(OC)c1OC (stereo unspecified)	/	/	49*	0	/	/	33*	/
COCCCC/C(=N\OCCN)c1ccc(C(F)(F)F)cc1	-7	-21	81*!	0	18	-4	-6	0
COc1cc(/C=N/NC(=O)c2cc(-c3ccco3)nc3ccccc23)cc(OC)c1O	25	37	20	15	-2	23	/	/
Cc1nnc(NC(=O)CSc2nccn2Cc2ccccc2)s1	-1	-17	-2	-2	8	-11	/	/
CCCCCCCCC[n+]1cccc2c3ccccc3ccc21	-35	-13	1	1	/	6	/	/
SMILES	H9c2 protect	PfGluPho inh	A3G deaminase	APOBEC3A inh	H9c2 TAG inh	NadD block	APOBEC3G confirm	UDG A3G counter
COc1ccc(OC)c(C(=O)c2coc3ccc(OC(C)=O)cc23)c1	0	-12	79*	1	/	2	-2	/
CN(C)S(=O)(=O)c1cc(NC(=O)CN2CCN(c3ccc(O)cc3)CC2)ccc1Cl	-6	43	58*	-2	-1	-9	17	-6
COc1cccc(OCc2cc(/C=N/NC(=O)c3ccn[nH]3)ccc2OC)c1	13	12	46*	1	-5	9	1	/
CCC(CC)C(=O)c1c[nH]c(C(=O)N2CCN(c3ccc(OC)cc3)CC2)c1	6	-5	48*	-6	0	-4	-2	-5
N/C(=N\OC(=O)CCCc1ccccc1)c1ccccc1Cl	-7	14	-7	-2	1	-7	/	/
S=c1[nH]nc(-c2ccco2)n1/N=C/c1cccs1	5	16	62*	-1	3	3	81*	-2
CSc1nc2c(c(=O)[nH]c(=O)n2C)n1Cc1ccc(Cl)cc1	32	65*	53*	1	-4	3	56*	-3
Cc1cc(-c2nnc(SCC(=O)Nc3ccc(C)c(C)c3)n2N)n[nH]1	8	-2	-8	-5	/	6	/	/
Cc1ccc(-n2c(=O)[nH]c3c(C(N)=O)nc(C(C)C)nc32)cc1	-5	-12	-6	1	/	3	/	/
Cc1ccc(N/N=C2\CCS(=O)(=O)c3sccc32)cc1	-10	27	45*	-6	-23	-9	-6	-4
O=C(COc1ccccc1)NCC(=O)N/N=C/c1ccc(Br)cc1	-4	-3	14	-4	14	2	/	/
CCOCCCn1c(=O)c2ccccc2n2c(=S)[nH]nc12	0	25	42*	-2	/	-6	62*	1
COc1ccccc1-c1n[nH]c(=S)n1-c1ccccc1	-2	40	40*	1	-17	-2	69*	-3
CCOC(=O)C(=CNc1cc(C)ccc1-n1cccc1)C(=O)OCC	16	9	-4	-4	-6	-8	/	/
N=c1c(C(=O)NCc2ccco2)cc2c(=O)n3ccccc3nc2n1Cc1ccc(Cl)cc1	19	12	7	8	21	26	/	/
COc1ccc(NC(=S)Nc2ccccc2SC)c(OC)c1	0	11	5	0	-10	-2	/	/

Screening results (PubChem BioAssay)
